# Assay results published in PubChem BioAssay (EPA / NIEHS).
# Calls of active or inactive are those of the source. The calls were made as follows: active = hit-call score of the fitted dose curve at least 0.9, where 1 is the maximum; inactive = score below 0.9.
# Columns and labels:
# Conditions in all cases: mRNA level, 48 h; actives raise or lower the signal
# [1] = read-out: Forkhead box O1 (FOXO1), FOXO1 (gene 2308); experiment: LTEA_HepaRG_FOXO1: Life Technologies and Expression Analysis (LTEA) Assay for Forkhead box O1 (FOXO1) using HepaRG (AID 2283456)
# How it was run: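 Differentiated HepaRG cells, in serum-free induction medium with 0.5% DMSO, exposed 48 h in duplicate to 8-point half-log series from 100 uM. FOXO1 mRNA measured by TaqMan qRT-PCR, normalized to ACTB, GAPDH, POLR2A; bidirectional fit versus DMSO.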
# [2] = read-out: growth arrest and DNA damage 45 (GADD45A), GADD45A (gene 1647); experiment: LTEA_HepaRG_GADD45A: Life Technologies and Expression Analysis (LTEA) Assay for growth arrest and DNA damage 45 (GADD45A) using HepaRG (AID 2283458)
# How it was run: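 Cells plated and cultured 48 h, switched to serum-free induction medium, then dosed for 48 h (100 uM top, half-log dilutions, 0.5% DMSO). RNA was isolated and transcript measured by Fluidigm qRT-PCR.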
# [3] = read-out: Forkhead box O3 (FOXO3), FOXO3 (gene 2309); experiment: LTEA_HepaRG_FOXO3: Life Technologies and Expression Analysis (LTEA) Assay for Forkhead box O3 (FOXO3) using HepaRG (AID 2283459)
# How it was run: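 Differentiated human HepaRG cells, 48 h post-plating, exposed in duplicate for 48 h in serum-free induction medium; 8-point half-log series from 100 uM in 0.5% DMSO. FOXO3 mRNA by TaqMan qRT-PCR, normalized to ACTB/GAPDH/POLR2A; bidirectional fit versus DMSO.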
# [4] = read-out: ABC Transporter (ABCB1), ABCB1 (gene 5243); experiment: LTEA_HepaRG_ABCB1: Life Technologies and Expression Analysis (LTEA) Assay for ABC Transporter (ABCB1) using HepaRG (AID 2283460)
# How it was run: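 HepaRG cells exposed in duplicate for 48 h in serum-free induction medium to eight half-log concentrations up to 100 uM in 0.5% DMSO. ABCB1 mRNA quantified by qRT-PCR, normalised to ACTB, GAPDH and POLR2A; fitted bidirectionally versus DMSO.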
# [5] = read-out: growth arrest and DNA damage 45 (GADD45B), GADD45B (gene 4616); experiment: LTEA_HepaRG_GADD45B: Life Technologies and Expression Analysis (LTEA) Assay for growth arrest and DNA damage 45 (GADD45B) using HepaRG (AID 2283461)
# How it was run: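 Differentiated human HepaRG cells in serum-free induction medium exposed 48 h in duplicate to eight concentrations, top 100 uM, half-log steps, 0.5% DMSO. GADD45B mRNA by TaqMan qRT-PCR, normalized to ACTB, GAPDH, POLR2A; bidirectional fit versus DMSO.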
# [6] = read-out: ABC Transporter (ABCC3), ABCC3 (gene 8714); experiment: LTEA_HepaRG_ABCC3: Life Technologies and Expression Analysis (LTEA) Assay for ABC Transporter (ABCC3) using HepaRG (AID 2283462)
# How it was run: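 Differentiated human HepaRG cells exposed 48 h in serum-free induction medium, 0.5% DMSO vehicle, 8-point half-log series to 100 uM in duplicate. ABCC3 mRNA by qRT-PCR, normalised to ACTB, GAPDH, POLR2A; bidirectional fit vs DMSO.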
# [7] = read-out: ABC Transporter (ABCB11), ABCB11 (gene 8647); experiment: LTEA_HepaRG_ABCB11: Life Technologies and Expression Analysis (LTEA) Assay for ABC Transporter (ABCB11) using HepaRG (AID 2283463)
# How it was run: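 Differentiated human HepaRG cells in serum-free induction medium, dosed in duplicate for 48 h. Eight-point half-log series from 100 uM in 0.5% DMSO; ABCB11 mRNA by qRT-PCR, normalized to ACTB, GAPDH, POLR2A, fitted bidirectionally versus DMSO.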
# [8] = read-out: ABC Transporter (ABCC2), ABCC2 (gene 1244); experiment: LTEA_HepaRG_ABCC2: Life Technologies and Expression Analysis (LTEA) Assay for ABC Transporter (ABCC2) using HepaRG (AID 2283464)
# How it was run: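 Differentiated HepaRG cells in serum-free induction medium exposed 48 h to eight half-log concentrations up to 100 uM, 0.5% DMSO, in duplicate. ABCC2 mRNA measured by qRT-PCR (TaqMan, Fluidigm), normalized to ACTB, GAPDH and POLR2A. Fitted in both directions against DMSO.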
# [9] = read-out: Broad substrate specificity ATP-binding cassette transporter ABCG2 (Homo sapiens) (UniProt Q9UNQ0); experiment: LTEA_HepaRG_ABCG2: Life Technologies and Expression Analysis (LTEA) Assay for ABC Transporter (ABCG2) using HepaRG (AID 2283465)
# How it was run: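 Differentiated HepaRG cells were exposed for 48 h in serum-free induction medium to 8 half-log concentrations, top 100 uM, in 0.5% DMSO. ABCG2 mRNA was measured by qRT-PCR, normalized to ACTB, GAPDH and POLR2A, with bidirectional fitting versus DMSO.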
# [10] = read-out: ATP-citrate lyase (ACLY), ACLY (gene 47); experiment: LTEA_HepaRG_ACLY: Life Technologies and Expression Analysis (LTEA) Assay for ATP-citrate lyase (ACLY) using HepaRG (AID 2283466)
# How it was run: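 Differentiated HepaRG cells exposed 48 h in serum-free induction medium to eight half-log concentrations up to 100 uM in 0.5% DMSO, duplicates. Transcript measured by Fluidigm TaqMan qRT-PCR, normalized to ACTB, GAPDH, POLR2A; bidirectional fit versus DMSO.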
# [11] = read-out: Peroxisomal acyl-coenzyme A oxidase 1 (ACOX1) gene, ACOX1 (gene 51); experiment: LTEA_HepaRG_ACOX1: Life Technologies and Expression Analysis (LTEA) Assay for Peroxisomal acyl-coenzyme A oxidase 1 (ACOX1) gene using HepaRG (AID 2283467)
# How it was run: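 HepaRG cells, plated 48 h then switched to serum-free induction medium, were exposed in duplicate for 48 h to 8-point half-log concentrations up to 100 uM in 0.5% DMSO. ACOX1 mRNA was measured by qRT-PCR, normalized to ACTB/GAPDH/POLR2A, and fitted bidirectionally versus DMSO.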
# [12] = read-out: Alkaline Phosphatase, Placental (ALPP) gene, ALPP (gene 250); experiment: LTEA_HepaRG_ALPP: Life Technologies and Expression Analysis (LTEA) Assay for Alkaline Phosphatase, Placental (ALPP) gene using HepaRG (AID 2283468)
# How it was run: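 HepaRG cells plated 48 h, then exposed in duplicate for 48 h in serum-free induction medium to 8-point half-log series from 100 uM in 0.5% DMSO. ALPP mRNA by TaqMan qRT-PCR, normalized to ACTB/GAPDH/POLR2A; bidirectional fit versus DMSO.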
# [13] = read-out: Bcl-2 (BAD) gene, BAD (gene 572); experiment: LTEA_HepaRG_BAD: Life Technologies and Expression Analysis (LTEA) Assay for Bcl-2 (BAD) gene using HepaRG (AID 2283469)
# How it was run: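 Differentiated HepaRG cells were exposed in duplicate in 0.5% DMSO for 48 h to eight-point half-log concentrations up to 100 uM. BAD mRNA was measured by Fluidigm TaqMan qRT-PCR, normalized to ACTB, GAPDH and POLR2A, and fitted bidirectionally against DMSO.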
# [14] = read-out: Bcl-2 (BAX) gene, BAX (gene 581); experiment: LTEA_HepaRG_BAX: Life Technologies and Expression Analysis (LTEA) Assay for Bcl-2 (BAX) gene using HepaRG (AID 2283470)
# How it was run: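 HepaRG (human liver), 48 h exposure, duplicate wells. 8-pt curve, half-log from 100 uM, 0.5% DMSO. BAX transcript by TaqMan qRT-PCR; ACTB/GAPDH/POLR2A normalization; gain or loss vs DMSO baseline.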
# [15] = read-out: adenosine kinase (ADK) gene, ADK (gene 132); experiment: LTEA_HepaRG_ADK: Life Technologies and Expression Analysis (LTEA) Assay for adenosine kinase (ADK) gene using HepaRG (AID 2283471)
# How it was run: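 ADK expression quantified by qRT-PCR, normalised to three housekeeping genes, after 48 h exposure of HepaRG cells to eight concentrations (top 100 uM, half-log steps, duplicate, 0.5% DMSO). Up- or down-regulation fitted relative to vehicle.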
# [16] = read-out: Alpha-fetoprotein (AFP) gene, AFP (gene 174); experiment: LTEA_HepaRG_AFP: Life Technologies and Expression Analysis (LTEA) Assay for Alpha-fetoprotein (AFP) gene using HepaRG (AID 2283472)
# How it was run: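 HepaRG, single lot; 48 h post-plating -> serum-free induction medium; cpd 8-pt, 100 uM top, half-log, 0.5% DMSO, duplicate, 48 h. RNA -> qRT-PCR AFP, norm ACTB/GAPDH/POLR2A. Bidirectional fit vs DMSO.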
# BCL2L11 (gene 10018) = experiment: LTEA_HepaRG_BCL2L11: Life Technologies and Expression Analysis (LTEA) Assay for Bcl-2 (BCL2L11) gene using HepaRG (AID 2283473)
# How it was run: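 Differentiated human HepaRG cells were exposed 48 h in serum-free induction medium to eight half-log concentrations up to 100 uM in 0.5% DMSO, in duplicate. BCL2L11 mRNA was quantified by TaqMan qRT-PCR, normalized to ACTB, GAPDH and POLR2A; induction or repression fitted versus DMSO.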
# [17] = read-out: Apolipoprotein A-V (APOA5) gene, APOA5 (gene 116519); experiment: LTEA_HepaRG_APOA5: Life Technologies and Expression Analysis (LTEA) Assay for Apolipoprotein A-V (APOA5) gene using HepaRG (AID 2283474)
# How it was run: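 Differentiated HepaRG cells in serum-free induction medium, exposed 48 h in duplicate to eight half-log concentrations topping at 100 uM (0.5% DMSO). APOA5 mRNA by Fluidigm TaqMan qRT-PCR, normalized to ACTB, GAPDH and POLR2A; bidirectional fit versus DMSO.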
# [18] = read-out: Apoptosis regulator Bcl-2 (Homo sapiens) (UniProt P10415); experiment: LTEA_HepaRG_BCL2: Life Technologies and Expression Analysis (LTEA) Assay for Bcl-2 gene using HepaRG (AID 2283475)
# How it was run: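 HepaRG, plated 48 h then switched to serum-free induction medium; dosed 48 h, 8 conc. (max 100 uM, half-log steps), duplicate, 0.5% DMSO. Lysis in RLT, RNA isolated, TaqMan qRT-PCR for BCL2; ACTB/GAPDH/POLR2A normalisation; bidirectional fit vs DMSO.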
# Chain of Apoptosis regulator Bcl-2 (Homo sapiens) (P10415 whole entry, looked up): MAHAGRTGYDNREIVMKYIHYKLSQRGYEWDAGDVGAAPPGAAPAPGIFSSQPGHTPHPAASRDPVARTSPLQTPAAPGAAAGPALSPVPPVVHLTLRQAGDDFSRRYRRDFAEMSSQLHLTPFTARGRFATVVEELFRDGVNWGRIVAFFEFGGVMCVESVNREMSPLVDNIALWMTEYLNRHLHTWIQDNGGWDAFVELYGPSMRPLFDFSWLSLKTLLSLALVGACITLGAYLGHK
# Chain of Broad substrate specificity ATP-binding cassette transporter ABCG2 (Homo sapiens) (Q9UNQ0 whole entry, looked up): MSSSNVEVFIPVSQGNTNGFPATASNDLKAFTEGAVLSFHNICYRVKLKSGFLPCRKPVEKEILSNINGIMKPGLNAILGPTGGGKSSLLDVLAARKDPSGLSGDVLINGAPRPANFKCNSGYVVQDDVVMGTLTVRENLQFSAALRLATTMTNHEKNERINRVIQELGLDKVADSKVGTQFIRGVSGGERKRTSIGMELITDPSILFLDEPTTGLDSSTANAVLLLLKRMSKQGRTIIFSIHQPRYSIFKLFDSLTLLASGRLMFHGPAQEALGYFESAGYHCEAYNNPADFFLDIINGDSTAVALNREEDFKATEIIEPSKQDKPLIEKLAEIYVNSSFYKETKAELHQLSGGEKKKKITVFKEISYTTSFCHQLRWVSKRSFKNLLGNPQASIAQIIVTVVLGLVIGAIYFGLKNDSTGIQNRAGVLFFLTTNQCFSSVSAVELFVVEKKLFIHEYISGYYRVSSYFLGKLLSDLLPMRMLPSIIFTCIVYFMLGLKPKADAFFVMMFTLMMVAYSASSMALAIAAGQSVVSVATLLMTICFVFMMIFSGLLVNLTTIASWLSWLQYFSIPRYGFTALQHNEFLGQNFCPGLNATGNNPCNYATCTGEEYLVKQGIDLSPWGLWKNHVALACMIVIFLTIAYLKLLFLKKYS
smiles,measurement,setting,value
Nc1nc(Cl)nc2c1ncn2[C@H]1C[C@H](O)[C@@H](CO)O1,AC50,[1],1650 nM (active)
same,AC50,[2],263 nM (active)
same,AC50,[3],2180 nM (active)
same,AC50,[4],1390 nM (active)
same,AC50,[5],447 nM (active)
same,AC50,[6],987 nM (active)
same,AC50,[7],593 nM (active)
same,AC50,[8],1120 nM (active)
same,outcome,[9],inactive
same,outcome,[10],inactive
same,AC50,[11],4130 nM (active)
same,outcome,[12],inactive
same,outcome,[13],inactive
same,AC50,[14],415 nM (active)
same,AC50,[15],1050 nM (active)
same,AC50,[16],1720 nM (active)
same,outcome,BCL2L11 (gene 10018),inactive
same,AC50,[17],1120 nM (active)
same,outcome,[18],inactive
O=C(NS(=O)(=O)/C=C/c1cccs1)c1ccc(F)cc1Br,outcome,[1],inactive
same,outcome,[2],inactive
same,outcome,[3],inactive
same,AC50,[4],13200 nM (active)
same,outcome,[5],inactive
same,outcome,[6],inactive
same,AC50,[7],50000 nM (active)
same,AC50,[8],7300 nM (active)
same,AC50,[9],9270 nM (active)
same,outcome,[10],inactive
same,outcome,[11],inactive
same,outcome,[12],inactive
same,outcome,[13],inactive
same,outcome,[14],inactive
same,outcome,[15],inactive
same,AC50,[16],50000 nM (active)
same,outcome,BCL2L11 (gene 10018),inactive
same,outcome,[17],inactive
same,outcome,[18],inactive
Oc1ccc(O)cc1,outcome,[1],inactive
same,outcome,[2],inactive
same,outcome,[3],inactive
same,outcome,[4],inactive
same,outcome,[5],inactive
same,outcome,[6],inactive
same,outcome,[7],inactive
same,outcome,[8],inactive
same,outcome,[9],inactive
same,outcome,[10],inactive
same,outcome,[11],inactive
same,outcome,[12],inactive
same,outcome,[13],inactive
same,outcome,[14],inactive
same,outcome,[15],inactive
same,outcome,[16],inactive
same,outcome,BCL2L11 (gene 10018),inactive
same,outcome,[17],inactive
same,outcome,[18],inactive
